From PubChem BioAssay AID1159580 (chemical genetic matrix, 2015)
Values joined by “and” are separate entries in the source; they are usually repeats but may differ in a detail not shown here. Equal values may be shown once. About 2,000 (36%) of roughly 5,500 compounds were called active. Not shown: some 18% with an inconclusive outcome. No stated cut-off is given here; in the data, active means normalized growth mostly below about 0.91 (no sharp cut-off); inconclusive means no clear call, values can overlap the other calls; inactive means mostly above about 0.92. Some of the results follow.

Experiment: chemical genetic growth profiling, strain panel (AID 1159580);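 further: tested at 20 µM; growth read once vehicle control cultures reached saturation at 30 °C; 1 = growth at the plate median or of vehicle wells; lower values mean less growth of the strain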
Conditions: growth OD

Measured: normalized growth

N=c1nc(N2CCCCC2)cc(N)n1O
inactive: S. cerevisiae deletion strains, locus YJR075W, strain HOC1, hits give low values 1 | S. cerevisiae deletion strains, locus YKL009W, strain mrt4, hits give low values 0.948 | S. cerevisiae deletion strains, locus YKL068W, hits give low values 0.993 | S. cerevisiae deletion strains, locus YKL085W, strain MDH1 (second series), hits give low values 0.995 | S. cerevisiae deletion strains, locus YKL085W, strain MDH1, hits give low values 0.995 | S. cerevisiae deletion strains, locus YKL160W, strain elf1, hits give low values 0.969 | S. cerevisiae deletion strains, locus YKL190W, strain CNB1, hits give low values 0.996 | S. cerevisiae deletion strains, locus YKR001C, strain vps1, hits give low values 0.995 | S. cerevisiae deletion strains, locus YKR026C, strain gcn3, hits give low values 0.997 | S. cerevisiae deletion strains, locus YKR091W, strain srl3, hits give low values 0.977 | S. cerevisiae deletion strains, locus YLL001W, strain dnm1, hits give low values 0.932 | S. cerevisiae deletion strains, locus YLL026W, hits give low values 0.985 | S. cerevisiae deletion strains, locus YLL041C, strain sdh2, hits give low values 0.99 | S. cerevisiae deletion strains, locus YLR027C, strain aat2, hits give low values 1.01 | S. cerevisiae deletion strains, locus YLR039C, strain RIC1, hits give low values 0.976 | S. cerevisiae deletion strains, locus YLR058C, strain SHM2, hits give low values 0.97 | S. cerevisiae deletion strains, locus YLR102C, strain apc9, hits give low values 0.981 | S. cerevisiae deletion strains, locus YLR113W, strain HOG1, hits give low values 0.984 | S. cerevisiae deletion strains, locus YLR221C, strain rsa3, hits give low values 0.948 | S. cerevisiae deletion strains, locus YLR258W, strain gsy2, hits give low values 0.998 | S. cerevisiae deletion strains, locus YLR262C, strain YPT6 (second series), hits give low values 0.989 | S. cerevisiae deletion strains, locus YLR262C, strain YPT6, hits give low values 0.903 | S. cerevisiae deletion strains, locus YLR268W, strain sec22, hits give low values 1.08 | S. cerevisiae deletion strains, locus YLR320W, strain mms22, hits give low values 0.96 | S. cerevisiae deletion strains, locus YLR330W, strain CHS5, hits give low values 0.979 | S. cerevisiae deletion strains, locus YLR342W, strain FKS1 (second series), hits give low values 0.98 | S. cerevisiae deletion strains, locus YLR342W, strain FKS1, hits give low values 0.985 | S. cerevisiae deletion strains, locus YLR357W, strain rsc2, hits give low values 0.996 | S. cerevisiae deletion strains, locus YLR370C, strain arc18, hits give low values 0.982 | S. cerevisiae deletion strains, locus YLR371W, strain rom2, hits give low values 0.95 | S. cerevisiae deletion strains, locus YLR384C, strain iki3, hits give low values 0.987 | S. cerevisiae deletion strains, locus YLR418C, strain cdc73, hits give low values 0.994 | S. cerevisiae deletion strains, locus YML016C, strain PPZ1, hits give low values 0.973 | S. cerevisiae deletion strains, locus YML032C, strain rad52, hits give low values 0.998 | S. cerevisiae deletion strains, locus YML120C, strain ndi1, hits give low values 0.959 | S. cerevisiae deletion strains, locus YML124C, strain tub3, hits give low values 0.98 | S. cerevisiae deletion strains, locus YMR058W, strain fet3, hits give low values 0.986 | S. cerevisiae deletion strains, locus YMR078C, strain ctf18, hits give low values 0.979 | S. cerevisiae deletion strains, locus YMR125W, strain sto1, hits give low values 0.978 | S. cerevisiae deletion strains, locus YMR129W, hits give low values 0.99 | S. cerevisiae deletion strains, locus YMR205C, strain PFK2, hits give low values 0.947 | S. cerevisiae deletion strains, locus YMR223W, strain ubp8, hits give low values 0.945 | S. cerevisiae deletion strains, locus YMR231W, strain pep5, hits give low values 0.991 | S. cerevisiae deletion strains, locus YMR263W, strain SAP30, hits give low values 0.993 | S. cerevisiae deletion strains, locus YMR307W, strain GAS1, hits give low values 0.935 | S. cerevisiae deletion strains, locus YNL067W, strain RPL9B, hits give low values 0.999 | S. cerevisiae deletion strains, locus YNL071W, strain lat1, hits give low values 0.991 | S. cerevisiae deletion strains, locus YNL128W, strain TEP1, hits give low values 0.953 | S. cerevisiae deletion strains, locus YNL153C, strain GIM3, hits give low values 1.01 | S. cerevisiae deletion strains, locus YNL175C, strain NOP13, hits give low values 0.994 | S. cerevisiae deletion strains, locus YNL183C, strain NPR1, hits give low values 0.945 | S. cerevisiae deletion strains, locus YNL197C, strain WHI3, hits give low values 0.993 | S. cerevisiae deletion strains, locus YNL209W, strain ssb2, hits give low values 0.984 | S. cerevisiae deletion strains, locus YNL224C, strain SQS1, hits give low values 1.01 | S. cerevisiae deletion strains, locus YNL233W, strain BNI4, hits give low values 0.998 | S. cerevisiae deletion strains, locus YNL248C, strain rpa49, hits give low values 1 | S. cerevisiae deletion strains, locus YNL250W, strain rad50, hits give low values 0.98 | S. cerevisiae deletion strains, locus YNL271C, strain bni1, hits give low values 0.987 | S. cerevisiae deletion strains, locus YNL298W, strain CLA4, hits give low values 0.996 | S. cerevisiae deletion strains, locus YNL307C, strain MCK1, hits give low values 0.999 | S. cerevisiae deletion strains, locus YNL322C, strain KRE1 (second series), hits give low values 0.98 | S. cerevisiae deletion strains, locus YNL322C, strain KRE1, hits give low values 0.989 and 0.993 | S. cerevisiae deletion strains, locus YNR049C, strain mso1, hits give low values 0.972 | S. cerevisiae deletion strains, locus YNR052C, strain pop2, hits give low values 0.98 | S. cerevisiae deletion strains, locus YOL006C, strain TOP1, hits give low values 1.02 | S. cerevisiae deletion strains, locus YOL012C, strain htz1 0.984 | S. cerevisiae deletion strains, locus YOL147C, strain pex11, hits give low values 0.987 | S. cerevisiae deletion strains, locus YOR001W, strain rrp6, hits give low values 1.02 | S. cerevisiae deletion strains, locus YOR061W, strain CKA2, hits give low values 0.964 | S. cerevisiae deletion strains, locus YOR069W, strain VPS5, hits give low values 0.987 | S. cerevisiae deletion strains, locus YOR070C, strain gyp1, hits give low values 0.996 | S. cerevisiae deletion strains, locus YOR080W, strain dia2, hits give low values 0.984 | S. cerevisiae deletion strains, locus YOR083W, strain WHI5 (second series), hits give low values 1.01 | S. cerevisiae deletion strains, locus YOR083W, strain WHI5, hits give low values 0.974 | S. cerevisiae deletion strains, locus YOR106W, strain vam3, hits give low values 0.944 | S. cerevisiae deletion strains, locus YOR136W, strain idh2, hits give low values 0.988 | S. cerevisiae deletion strains, locus YOR144C, strain elg1, hits give low values 0.988 | S. cerevisiae deletion strains, locus YOR184W, strain ser1, hits give low values 1 | S. cerevisiae deletion strains, locus YOR231W, strain MKK1, hits give low values 1.02 | S. cerevisiae deletion strains, locus YOR265W, strain rbl2, hits give low values 0.989 | S. cerevisiae deletion strains, locus YOR270C, strain vph1, hits give low values 0.979 | S. cerevisiae deletion strains, locus YOR290C, strain snf2, hits give low values 0.896 | S. cerevisiae deletion strains, locus YOR316C, strain cot1, hits give low values 0.993 | S. cerevisiae deletion strains, locus YPL051W, strain arl3, hits give low values 1 | S. cerevisiae deletion strains, locus YPL055C, strain LGE1, hits give low values 0.988 and 0.98 | S. cerevisiae deletion strains, locus YPL078C, strain atp4, hits give low values 0.968 | S. cerevisiae deletion strains, locus YPL106C, strain sse1, hits give low values 0.948 | S. cerevisiae deletion strains, locus YPL240C, strain hsp82, hits give low values 0.981 | S. cerevisiae deletion strains, locus YPL241C, strain CIN2, hits give low values 0.976 | S. cerevisiae deletion strains, locus YPL256C, strain CLN2, hits give low values 0.993 | S. cerevisiae deletion strains, locus YPR119W, strain clb2, hits give low values 0.982 | S. cerevisiae deletion strains, locus YPR141C, strain kar3, hits give low values 0.974 | S. cerevisiae deletion strains, locus YPR163C, strain tif3, hits give low values 0.993 | S. cerevisiae deletion strains, locus YPR167C, strain met16, hits give low values 0.995 | S. cerevisiae deletion strains, strain wtn01, hits give low values 1.04 | S. cerevisiae strains, strain wild type, hits give low values 0.992
